The entries come from a sample that favours hits as a whole.
MITF inh: MITF inhibition; TRPM1 promoter luciferase, luminescence, 24 h; inhibition, % (test concentration not listed); hit rate 0.28% among 37,000; in the data active = inhibition above about 85%; inconclusive = no clear call, values can overlap the other calls; inactive = below about 68%;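 note: human melanocyte line stably carrying TRPM1 promoter luciferase reporter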
PD-1 reversal: reversal of PD-1 mediated T-cell inhibition; primary human CD4 T cells, PD-L1 beads, CellTiter-Glo 96 h; activation, % (concentration not given with the values); 29,000 tested, under 10 active; AID 2316; call rule not given here;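 note: 0% = median vehicle wells and 100% = positive control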
Shh pathway inh: Sonic Hedgehog pathway inhibition; hit rate 2.1% among 22,000; inhibition, % (no concentration beside the values); Shh-LIGHT2 Gli-luciferase reporter, 30 h;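 active = mean inhibition across valid replicates above about 65%, limit read from the data; inconclusive = mean under the limit, yet half or more replicates past it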;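 note: pathway switched on by Shh-conditioned medium diluted 1 in 25 in low serum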
YB-1 expr inh: YB-1 expression inhibition | U2OS, qRT-PCR YB-1 vs CDIP delta delta Cp, 16 h; hits give high values; zero = DMSO, each unit about twofold | delta delta Cp (YB-1 minus CDIP) (concentration not given with the values) | hit rate 0.37% among 30,000 | AID 434959;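 active = delta delta Cp rounded down to an integer at or above 3, about 3 SD of DMSO wells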;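 note: higher means less YB-1 transcript or more CDIP transcript relative to DMSO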
* hit, by the source's call; ! = repeats disagree.

Screening C[C@H]1CN([C@@H](C)CO)C(=O)c2cccc(NC(=O)C3CC3)c2O[C@H]1CN(C)S(=O)(=O)c1ccc(Cl)cc1 returned MITF inh 4.2, PD-1 reversal 0.3, Shh pathway inh 89.7* and YB-1 expr inh -0.415.
For COc1ccc(S(=O)(=O)Nc2ccc3c(c2)C(=O)N([C@H](C)CO)C[C@@H](C)[C@@H](CN(C)Cc2ccc(Cl)c(Cl)c2)O3)cc1 the results were MITF inh 27.4, PD-1 reversal -1.6, Shh pathway inh 78.0* and YB-1 expr inh 0.032.
`CC(C)(C)c1cc(/C=C(\C#N)C(N)=S)cc(C(C)(C)C)c1O` gave MITF inh 90.8*, Shh pathway inh 105.9* and YB-1 expr inh 0.502.
`Cc1noc(C)c1NC(=O)Nc1ccc2c(c1)C(=O)N([C@H](C)CO)C[C@H](C)[C@H](CN(C)Cc1ccc3c(c1)OCO3)OCCCC[C@@H](C)O2` gave MITF inh -2.5, PD-1 reversal 0.5, Shh pathway inh -0.5 and YB-1 expr inh 0.0776.
Screening COc1cc(C(=O)OCC2(O)COC(OCC3OC(Oc4c(OC)cc(CO)cc4OC)C(O)C(O)C3O)C2O)cc(OC)c1O (stereo unspecified) returned Shh pathway inh -6.8 and YB-1 expr inh 7.15*.
For O=C1C(Nc2ccccc2)=CC(=O)c2ncccc21 the results were MITF inh 97.1*, PD-1 reversal -60.7, Shh pathway inh 94.0* and YB-1 expr inh 3.08*.
For Cc1cc2c(C(C)C)c(O)c(O)c(C=O)c2c(O)c1-c1c(C)cc2c(C(C)C)c(O)c(O)c(C=O)c2c1O the results were MITF inh 30.6, Shh pathway inh 68.2*! and YB-1 expr inh -0.147.
Screening C[C@@H]1CCCCO[C@@H](CN(C)S(=O)(=O)c2ccccc2)[C@@H](C)CN([C@H](C)CO)C(=O)c2cc(NC(=O)NC3CCCCC3)ccc2O1 returned MITF inh 10.5, PD-1 reversal -4.3, Shh pathway inh -0.4 and YB-1 expr inh 0.13.
Cc1cccc(NC(=O)CN(c2ccc3c(c2)OCCO3)S(C)(=O)=O)c1 was read as MITF inh -37.3.
Screening CN1C(=O)[C@@]2(Cc3ccccc3)SSS[C@]1(CO)C(=O)N2C returned MITF inh 91.0*, PD-1 reversal -16.7, Shh pathway inh 70.2* and YB-1 expr inh -0.556.
Screening C[C@@H]1CN([C@@H](C)CO)C(=O)Cc2cc(NC(=O)Nc3ccccc3)ccc2O[C@@H]1CN(C)Cc1ccc2c(c1)OCO2 returned MITF inh 13.5, PD-1 reversal 1.0, Shh pathway inh -6.5 and YB-1 expr inh 0.0794.
`C[C@H](CO)N1C[C@H](C)[C@@H](CN(C)S(=O)(=O)c2ccc(Cl)cc2)Oc2c(NC(=O)c3nc4ccccc4s3)cccc2C1=O` gave MITF inh 24.6, PD-1 reversal -6.1, Shh pathway inh 4.9 and YB-1 expr inh -0.14.
C[C@@H]1CN([C@H](C)CO)C(=O)c2cccc(NC(=O)Nc3ccc(F)cc3)c2O[C@H]1CN(C)S(=O)(=O)c1ccc(Cl)cc1 was read as MITF inh -6.2, Shh pathway inh -6.8 and YB-1 expr inh 0.122.
C[C@@H]1CN([C@@H](C)CO)C(=O)c2cccc(NC(=O)Nc3ccc(C(F)(F)F)cc3)c2O[C@@H]1CN(C)S(=O)(=O)c1ccc(Cl)cc1 was read as MITF inh 87.4*, PD-1 reversal -11.1, Shh pathway inh inconclusive and YB-1 expr inh 0.154.
`Clc1cccc(Nc2nnc(-c3ccccc3)c3ccccc23)c1` gave MITF inh 65.8, PD-1 reversal -18.2, Shh pathway inh 93.9* and YB-1 expr inh -0.327.
`C[C@H]1CN([C@@H](C)CO)C(=O)Cc2cc(NC(=O)Nc3ccccc3)ccc2O[C@@H]1CN(C)Cc1ccc2c(c1)OCO2` gave MITF inh -6.6, PD-1 reversal 1.5, Shh pathway inh 69.6* and YB-1 expr inh -0.76.
C[C@H](CO)N1C[C@H](C)[C@H](CN(C)C)Oc2c(NC(=O)c3ccncc3)cccc2C1=O was read as MITF inh 0.3, PD-1 reversal 2.4, Shh pathway inh 16.7 and YB-1 expr inh 3.55*.
CNS(=O)(=O)c1cc(-c2nnc(Nc3ccc(NC(C)=O)cc3)c3ccccc23)ccc1C was read as MITF inh -5.9 and PD-1 reversal 4.6.
`Cc1oc2c(c1C(=O)NCCC(C)C)C(=O)c1ccccc1C2=O` gave MITF inh inconclusive, PD-1 reversal -4.8, Shh pathway inh 90.4* and YB-1 expr inh 1.
For O=C(CSc1n[nH]c(-c2ccc(Cl)cc2)n1)Nc1cccc(C(F)(F)F)c1 the results were MITF inh 16.1 and PD-1 reversal -2.5.
`COc1ccc(/C=N/n2cnnc2)cc1` gave MITF inh 1.7, PD-1 reversal -0.4 and YB-1 expr inh -0.859.
`S=c1[nH]n(-c2ccc(Cl)cc2)c(=S)s1` gave MITF inh 2.0, PD-1 reversal 1.1, Shh pathway inh -20.0 and YB-1 expr inh 5*.
Screening C[C@@H]1CN([C@H](C)CO)C(=O)c2cccc(NC(=O)C3CC3)c2O[C@H]1CN(C)S(=O)(=O)c1ccc(Cl)cc1 returned MITF inh -2.2, Shh pathway inh 6.3 and YB-1 expr inh -0.336.
Screening CCC(=O)OCC(=O)[C@@]1(OC(=O)CC)[C@H](C)CC2C3C([C@@H](O)C[C@@]21C)[C@@]1(C)C=CC(=O)C=C1C[C@H]3Cl (stereo partly specified) returned MITF inh -2.4, Shh pathway inh 68.2* and YB-1 expr inh 0.175.
`C[C@H]1CN([C@@H](C)CO)C(=O)c2cccc(NC(=O)Nc3ccc(F)cc3)c2O[C@H]1CN(C)S(=O)(=O)c1ccc(Cl)cc1` gave MITF inh 60.6, PD-1 reversal -5.7, Shh pathway inh 108.0* and YB-1 expr inh 0.0806.
For C[C@H](CO)N1C[C@H](C)[C@@H](CN(C)Cc2ccc(Cl)c(Cl)c2)Oc2c(NS(=O)(=O)c3ccc(F)cc3)cccc2C1=O the results were MITF inh -20.6, Shh pathway inh 21.5 and YB-1 expr inh -0.109.
Screening Cc1nc2c(cnn2-c2ccccc2)c(=O)n1NC(=O)Nc1ccc(Cl)c(Cl)c1 returned MITF inh 17.6, PD-1 reversal -0.5, Shh pathway inh inconclusive and YB-1 expr inh 9.92*.
`COc1ccc(C(c2ccc3cccnc3c2O)N2CCOCC2)cc1` (stereo unspecified) gave MITF inh 51.0, PD-1 reversal -6.8, Shh pathway inh 68.3* and YB-1 expr inh -0.832.
For CC1(C)N=C(NS(=O)(=O)c2cc(C(F)(F)F)cc(C(F)(F)F)c2)N(c2ccccc2)O1 the results were MITF inh 49.2, PD-1 reversal -1.3, Shh pathway inh 100.8* and YB-1 expr inh 0.167.
For O=C(CN1CCCCC1)Nc1ccc(NC(=O)CN2CCCCC2)cc1 the results were MITF inh -29.6 and PD-1 reversal 1.0.
For C=CS(=O)(=O)c1ccc(OC)c(N)c1 the results were MITF inh 57.6, PD-1 reversal -33.5, Shh pathway inh 82.6* and YB-1 expr inh 0.441.
`COc1ccc(NC(=O)O[C@H]2[C@@H]3OC(=O)[C@H](Cc4ccccc4)C/C=C/C[C@@H](Cc4ccccc4)C(=O)O[C@H]3[C@@H](OC)O[C@@H]2CO)cc1` gave YB-1 expr inh -0.521.
O=C(Nc1ccccc1C(=O)O)c1cccc(S(=O)(=O)Nc2cccc(C(F)(F)F)c2)c1 was read as MITF inh 5.9 and PD-1 reversal 0.1.

Source: PubChem BioAssay (Broad Institute)
